Where “and” joins values, the source holds several entries; their conditions need not be identical. Identical values can stand only once. Results filed as inconclusive are left out. Calls of active or inactive are those of the source. Unless noted, calls come from the whole dose curve; as a rule, active = well fitted curve in the direction sought with a large enough effect; inconclusive = small, poorly fitted or top-dose-only effect, or another doubt; inactive = no such curve, though single readings can be large; an effect the other way counts as inactive or inconclusive.
How the values were obtained:
[1] = AP1 Signaling Pathway (AID 357; active = well fitted curve in either direction with a large enough effect, not every such curve was filed as active; note: % is set by controls: 0 for no effect and ±100 for the full control effect); conditions: ME-180 AP-1-bla reporter, EGF-induced, beta-lactamase ratio, 5 h; at 7.69 µM (top of the series) unless noted
How it was run: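 AP-1-bla ME-180 cells with beta-lactamase reporter under AP-1 response element, stimulated with EC50 EGF; compounds titrated, 5 hours at 37 degrees Celsius. CCF4 read at 460/530 nm ratio; positive and negative modulators judged by AC50.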

[2] = biological target: Cytochrome P450 1A2 (Homo sapiens) (UniProt P05177); test: p450-cyp1a2 (AID 410; calls by dose curve; note: potency is the fitted concentration of half-maximal effect;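 for activity change, negative = inhibition: -100% = full effect of reference inhibitor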)
Sequence of Cytochrome P450 1A2 (Homo sapiens) (P05177 whole entry, looked up): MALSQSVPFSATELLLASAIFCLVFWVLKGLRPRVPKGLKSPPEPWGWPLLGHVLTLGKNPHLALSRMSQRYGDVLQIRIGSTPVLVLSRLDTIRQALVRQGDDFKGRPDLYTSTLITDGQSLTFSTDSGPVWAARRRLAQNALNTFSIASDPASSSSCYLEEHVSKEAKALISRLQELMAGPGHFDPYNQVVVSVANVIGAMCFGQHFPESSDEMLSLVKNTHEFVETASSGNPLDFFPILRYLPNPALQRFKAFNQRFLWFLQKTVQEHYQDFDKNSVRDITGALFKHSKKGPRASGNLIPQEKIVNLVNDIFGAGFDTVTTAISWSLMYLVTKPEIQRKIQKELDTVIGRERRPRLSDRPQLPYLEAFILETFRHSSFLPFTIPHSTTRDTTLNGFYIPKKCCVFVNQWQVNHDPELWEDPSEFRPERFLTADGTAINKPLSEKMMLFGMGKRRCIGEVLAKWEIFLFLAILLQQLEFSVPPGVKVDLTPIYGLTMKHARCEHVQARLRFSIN
How it was run: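 Inhibition was calculated relative to 57 uM furafylline (full inhibition). The reaction used human CYP1A2 at 20nM with Luciferin-ME at its Km, 100uM, driven by an NADPH-regenerating system for 60 min at room temperature.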

[3] = NFAT Signaling Pathway (AID 444; active = well fitted curve in either direction with a large enough effect, not every such curve was filed as active;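 note: carbachol stimulus at about its EC50 of 1 µM final; % is set by controls: 0 for no effect and ±100 for the full control effect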); conditions: Jurkat NFAT-bla M1, carbachol, beta-lactamase ratio, 5 h; at 7.69 µM (top of the series) unless noted
How it was run: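 Read-out: CCF4 FRET ratio (460 nm/530 nm) after 1 h RT dye loading, used for %activity and AC50 from titration series. Cells: Jurkat NFAT-β-lactamase/M1 line, treated with compound plus 1 uM carbachol for 5 h, 37 °C.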

[4] = Stat Signaling Pathway (AID 446; active = well fitted curve in either direction with a large enough effect, not every such curve was filed as active;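 note: ME-180 cervical cancer cells given 40 pM IL-6 alongside compound; SIE-controlled beta-lactamase reporter measured as 460/530 nm FRET emission ratio; % is set by controls: 0 for no effect and ±100 for the full control effect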); conditions: ME-180 SIE beta-lactamase reporter, IL-6 stimulated, 5 h; at 7.69 µM (top of the series) unless noted
How it was run: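 Screening format detects activators and inhibitors alike: ME-180 SIE-bla cells stimulated at 40 pM IL-6 for 5 hrs with compound, then dual-emission beta-lactamase read at 405 nm excitation.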

[5] = biological target: Glucocorticoid receptor (Homo sapiens) (UniProt P04150); test: GR-GFP Redistribution (AID 450;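 active = compounds whose dose series gives a full or clear partial fitted curve of increased nuclear translocation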; note: potency is the fitted concentration of half-maximal effect); conditions: U2OS GR-GFP nuclear translocation, laser cytometry, 2 h
Sequence of Glucocorticoid receptor (Homo sapiens) (P04150 whole entry, looked up, the tested form may be a part): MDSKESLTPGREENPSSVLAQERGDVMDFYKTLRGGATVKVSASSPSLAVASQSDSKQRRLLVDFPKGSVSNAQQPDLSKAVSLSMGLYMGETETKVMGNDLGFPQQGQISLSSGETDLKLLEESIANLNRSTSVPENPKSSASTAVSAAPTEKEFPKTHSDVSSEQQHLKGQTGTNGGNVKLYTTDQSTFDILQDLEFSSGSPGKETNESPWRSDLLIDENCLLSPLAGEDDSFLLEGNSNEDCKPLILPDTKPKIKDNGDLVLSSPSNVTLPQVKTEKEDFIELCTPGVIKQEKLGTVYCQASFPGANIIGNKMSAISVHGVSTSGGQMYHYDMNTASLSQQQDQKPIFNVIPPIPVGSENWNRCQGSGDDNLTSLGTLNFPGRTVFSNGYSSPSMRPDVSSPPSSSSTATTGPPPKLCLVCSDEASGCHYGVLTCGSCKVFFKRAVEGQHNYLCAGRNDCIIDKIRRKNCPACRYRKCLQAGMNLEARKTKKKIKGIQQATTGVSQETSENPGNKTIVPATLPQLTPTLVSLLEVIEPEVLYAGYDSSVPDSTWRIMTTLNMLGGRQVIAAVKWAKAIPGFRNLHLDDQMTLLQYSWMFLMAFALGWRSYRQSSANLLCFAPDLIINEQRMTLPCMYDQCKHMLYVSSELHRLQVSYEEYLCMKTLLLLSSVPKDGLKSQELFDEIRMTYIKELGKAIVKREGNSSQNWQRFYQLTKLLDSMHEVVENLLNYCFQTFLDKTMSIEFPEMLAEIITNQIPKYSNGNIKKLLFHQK

[6] = biological target: Glucocorticoid receptor (Homo sapiens) (UniProt P04150); test: GR-EFC Redistribution (AID 451; calls by dose curve; note: potency is the fitted concentration of half-maximal effect); conditions: CHO-K1 GR-EFC translocation, beta-gal luminescence, 2 h
How it was run: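 Translocation of GR-ED fusion to nuclear EA restores b-gal, read by luminescence after 1 h room-temperature detection. Engineered CHO-K1 biosensor cells, 1,000/well, exposed 2 h at 37 C to titrations up to 46 uM final.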

[7] = biological target: Mitogen-activated protein kinase 10 (Mus musculus) (UniProt Q61831); test: JNK3 AlphaScreen Assay (AID 530; active = well fitted curve in either direction with a large enough effect, not every such curve was filed as active;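 note: kinase came from lysate of stimulated human HepG2 cells; signal reports phosphorylation of biotinylated GST-cJun 1-79 at Ser73 with 10 µM ATP; % is set by controls: 0 for no effect and ±100 for the full control effect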)
How it was run: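 Room-temperature AlphaScreen kinase assay; pre-activated HepG2 lysate as JNK3 source, biotin-GST-cJun(1-79) substrate, 10 uM ATP, compound 15 min preincubation.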

[8] = biological target: 3',5'-cyclic-AMP phosphodiesterase 4B (Homo sapiens) (UniProt Q07343); test: qHTS Assay for Inhibitors of PDE-IV (AID 607; active = well fitted activation curve with a large enough effect in the main read-out, with a control signal flat, not every such curve was filed as active; note: % of control where 0% means no effect)
Sequence of 3',5'-cyclic-AMP phosphodiesterase 4B (Homo sapiens) (Q07343 whole entry, looked up): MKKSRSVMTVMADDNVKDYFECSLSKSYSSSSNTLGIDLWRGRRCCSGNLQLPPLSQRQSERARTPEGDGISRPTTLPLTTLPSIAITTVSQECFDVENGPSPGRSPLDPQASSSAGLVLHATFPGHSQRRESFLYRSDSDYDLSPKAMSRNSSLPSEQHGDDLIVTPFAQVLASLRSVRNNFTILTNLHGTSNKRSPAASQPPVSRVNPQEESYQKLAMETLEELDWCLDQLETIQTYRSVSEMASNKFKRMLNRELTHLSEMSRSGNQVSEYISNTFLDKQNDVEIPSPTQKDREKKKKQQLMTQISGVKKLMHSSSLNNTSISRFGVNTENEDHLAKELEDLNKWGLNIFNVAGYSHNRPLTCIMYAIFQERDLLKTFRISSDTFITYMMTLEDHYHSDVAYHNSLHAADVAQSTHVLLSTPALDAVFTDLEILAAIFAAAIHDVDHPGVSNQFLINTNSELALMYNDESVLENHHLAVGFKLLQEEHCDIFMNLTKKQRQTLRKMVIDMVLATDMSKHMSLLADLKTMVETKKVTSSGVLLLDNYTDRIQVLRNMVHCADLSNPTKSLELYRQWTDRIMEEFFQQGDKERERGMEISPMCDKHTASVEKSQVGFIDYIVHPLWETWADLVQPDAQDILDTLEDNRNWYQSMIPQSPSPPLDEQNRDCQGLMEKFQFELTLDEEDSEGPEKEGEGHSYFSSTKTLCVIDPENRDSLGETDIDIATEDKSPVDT
How it was run: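 The readout is membrane depolarisation from a cAMP-sensing CNG channel, detected with a potential dye at ex 535/em 590. Cells were HEK293-derived (endogenous PDE-IV) at 1000 cells/well, titrated up to 22.9 uM final.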

[9] = qHTS Assay for Lipid Storage Modulators (AID 1519; calls by dose curve); conditions: Drosophila S3 cells, BODIPY lipid droplet/cell ratio, laser cytometry, cells loaded with oleic acid
How it was run: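 Cells seeded at 5,000 per well were treated with compounds over a concentration series and loaded with oleic acid (400 uM, as added). Lipid droplet fluorescence (488 nm excitation, 500-530 nm channel) was read by laser-scanning cytometry and normalized to 20 uM Triacsin C.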

[10] = biological target: Ubiquitin carboxyl-terminal hydrolase 1 (Homo sapiens) (UniProt O94782); test: Inhibitors of USP1/UAF1: Pilot qHTS (AID 504865);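 note: rhodamine fluorescence freed from ubiquitin-rhodamine substrate followed over time; top concentration of the series differs between compounds; % is set by controls: 0 for no effect and ±100 for the full control effect; nearly all actives have a fitted effect of over 35% in size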
Sequence of Ubiquitin carboxyl-terminal hydrolase 1 (Homo sapiens) (O94782 whole entry, looked up): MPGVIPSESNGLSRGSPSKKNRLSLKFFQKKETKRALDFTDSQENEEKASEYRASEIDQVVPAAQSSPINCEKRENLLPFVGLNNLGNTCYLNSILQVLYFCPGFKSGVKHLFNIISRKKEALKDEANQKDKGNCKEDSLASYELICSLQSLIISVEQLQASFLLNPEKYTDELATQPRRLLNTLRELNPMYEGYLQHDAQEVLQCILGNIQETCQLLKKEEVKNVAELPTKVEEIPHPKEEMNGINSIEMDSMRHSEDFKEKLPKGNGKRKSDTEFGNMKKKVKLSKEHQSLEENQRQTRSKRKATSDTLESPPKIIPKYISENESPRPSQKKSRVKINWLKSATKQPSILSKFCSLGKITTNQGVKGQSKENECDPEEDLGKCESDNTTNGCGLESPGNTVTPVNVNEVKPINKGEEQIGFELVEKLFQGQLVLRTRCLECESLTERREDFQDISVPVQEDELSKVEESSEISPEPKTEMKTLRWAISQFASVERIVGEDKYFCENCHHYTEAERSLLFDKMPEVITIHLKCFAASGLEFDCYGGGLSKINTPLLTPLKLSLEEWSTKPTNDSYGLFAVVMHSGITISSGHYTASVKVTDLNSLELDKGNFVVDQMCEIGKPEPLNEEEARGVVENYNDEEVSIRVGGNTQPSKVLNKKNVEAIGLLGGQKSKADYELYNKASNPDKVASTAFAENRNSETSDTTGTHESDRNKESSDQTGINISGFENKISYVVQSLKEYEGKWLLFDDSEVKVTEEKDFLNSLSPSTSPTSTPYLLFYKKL
How it was run: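 Deubiquitinase activity followed as kinetic rhodamine fluorescence release from 150 nM Ub-Rho. 1 nM USP1/UAF1 with compound, after 15 min room-temperature preincubation, in HEPES pH 7.8 buffer containing TCEP, EDTA, BSA and Tween-20.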

[11] = biological target: Luciferin 4-monooxygenase (Photinus pyralis) (UniProt P08659); test: Biochemical firefly luciferase enzyme assay for NPC (AID 624030);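 note: purified P. pyralis luciferase at 10 nM with luciferin and ATP substrate; 0% = DMSO and -100% = full luciferase inhibition by PTC124 control; nearly all actives have a fitted effect of over 70% in size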
Sequence of Luciferin 4-monooxygenase (Photinus pyralis) (P08659 whole entry, looked up): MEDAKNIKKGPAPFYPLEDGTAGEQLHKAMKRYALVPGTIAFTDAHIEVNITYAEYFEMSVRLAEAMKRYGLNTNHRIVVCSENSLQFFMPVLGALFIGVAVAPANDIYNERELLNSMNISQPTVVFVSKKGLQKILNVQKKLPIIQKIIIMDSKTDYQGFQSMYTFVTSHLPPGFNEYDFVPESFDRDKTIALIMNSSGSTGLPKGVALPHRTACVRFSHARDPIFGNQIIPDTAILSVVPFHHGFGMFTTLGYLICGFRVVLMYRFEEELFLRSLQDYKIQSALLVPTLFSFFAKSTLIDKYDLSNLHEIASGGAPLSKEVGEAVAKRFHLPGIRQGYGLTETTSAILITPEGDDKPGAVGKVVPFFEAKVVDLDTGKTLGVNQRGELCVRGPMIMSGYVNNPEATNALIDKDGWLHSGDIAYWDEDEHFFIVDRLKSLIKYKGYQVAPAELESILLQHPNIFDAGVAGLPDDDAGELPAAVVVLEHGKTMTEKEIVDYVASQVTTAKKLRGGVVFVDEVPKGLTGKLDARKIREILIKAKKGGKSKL
How it was run: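 Direct inhibition of firefly luciferase enzyme (10 nM final, 50 mM Tris Acetate) assessed by luminescence within 5 minutes. Percent activity scaled between DMSO and PTC124 positive control, with concentration-effect curves classified by fit quality and response.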

[12] = qHTS profiling for inhibitors of Plasmodium falciparum proliferation (AID 504749);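 note: 0% = DMSO vehicle and full inhibition = artemisinin control; nearly all actives have a fitted effect of over 60% in size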; conditions: P. falciparum in erythrocytes, SYBR Green DNA, 72 h
How it was run: (§1)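 Three-day growth assay of blood-stage parasites in erythrocytes (0.3% parasitemia, 2.5% hematocrit) at 37 C, 5% CO2, quantified by SYBR Green DNA staining after overnight detergent lysis.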

AS120 = test: as above; conditions: P. falciparum in erythrocytes, SYBR Green DNA, 72 h; series mostly up to 28.7 µM
How it was run: as §1

CP238 = test: as above; conditions: P. falciparum in erythrocytes, SYBR Green DNA, 72 h; series mostly up to 12.8 µM
How it was run: as §1

CP250 = test: as above; conditions: P. falciparum in erythrocytes, SYBR Green DNA, 72 h; series mostly up to 12.8 µM
How it was run: as §1

CP262 = test: as above; conditions: P. falciparum in erythrocytes, SYBR Green DNA, 72 h; series mostly up to 12.8 µM
How it was run: as §1

CP265 = test: as above; conditions: P. falciparum in erythrocytes, SYBR Green DNA, 72 h; series mostly up to 12.8 µM
How it was run: as §1

FAB9 = test: as above; conditions: P. falciparum in erythrocytes, SYBR Green DNA, 72 h; series mostly up to 12.8 µM
How it was run: as §1

[13] = biological target: ATP-dependent 6-phosphofructokinase (Trypanosoma brucei brucei) (UniProt O15648); test: qHTS Assay to Find Inhibitors of T. brucei phosphofructokinase: hit validation (AID 492961)
Sequence of ATP-dependent 6-phosphofructokinase (Trypanosoma brucei brucei) (O15648 whole entry, looked up): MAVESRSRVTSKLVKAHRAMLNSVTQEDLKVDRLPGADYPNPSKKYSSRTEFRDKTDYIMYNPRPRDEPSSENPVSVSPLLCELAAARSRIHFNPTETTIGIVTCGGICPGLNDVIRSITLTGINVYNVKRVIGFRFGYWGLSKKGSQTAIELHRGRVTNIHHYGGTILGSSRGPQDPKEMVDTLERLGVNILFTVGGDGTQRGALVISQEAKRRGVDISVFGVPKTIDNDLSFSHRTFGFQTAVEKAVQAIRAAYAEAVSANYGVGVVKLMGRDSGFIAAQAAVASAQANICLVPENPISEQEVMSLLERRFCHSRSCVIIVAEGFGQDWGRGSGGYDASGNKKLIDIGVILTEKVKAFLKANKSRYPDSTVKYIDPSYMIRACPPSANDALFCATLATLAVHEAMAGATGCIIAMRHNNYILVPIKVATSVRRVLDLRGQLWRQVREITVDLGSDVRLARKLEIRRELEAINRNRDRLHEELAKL
How it was run: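 In this biochemical qHTS validation, titrated compounds were tested against 1.25 nM PFK with 0.1 mM ATP and 0.5 mM F6P. Percent activity came from controls lacking or containing enzyme.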

[14] = measured here: cell count channel max response
[15] = measured here: lipid channel max response
[16] = at 28.7 µM (top of the series), parasite line A
[17] = at 28.7 µM (top of the series), parasite line B

Compound: CC1(C)S[C@@H]2[C@H](NC(=O)[C@H](C(=O)O)c3ccsc3)C(=O)N2[C@H]1C(=O)O
- activity change, negative = inhibition [1]: -4.81% [at 17.2 µM] (inactive) and 2.77% [at 17.2 µM] (inactive)
- Potency [2]: inactive
- activity change, negative = inhibition [3]: -7.87% [at 17.2 µM] (inactive) and 25.2% [at 17.2 µM] (inactive)
- activity, negative = inhibition [4]: 6.96% [at 17.2 µM] (inactive) and -0.401% [at 17.2 µM] (inactive)
- Potency [5]: > 20.6 µM (inactive)
- Potency [6]: > 20.6 µM (inactive)
- Potency [7]: inactive
- Potency [8]: inactive
- activity change, negative = inhibition ([9]; at 25.7 µM (top of the series)): 1.08% (inactive)
- max response [9, 14]: -10.5%
- max response [9, 15]: -8.09%
- Potency [10]: inactive
- outcome [11]: inactive
- activity, negative = inhibition [12, 16]: -4.85% (inactive)
- activity, negative = inhibition [12, 17]: 17.9% (inactive)
- Potency (AS120): inactive
- Potency (CP238): inactive
- Potency (CP250): inactive
- Potency (CP262): inactive
- Potency (CP265): inactive
- Potency (FAB9): inactive

Compound: COc1ccc2[nH]cc(CCNc3ncncc3-c3ccccc3CN(C)C)c2c1
- activity change, negative = inhibition [1]: -7.44% (inactive)
- Potency [2]: 20 µM (active)
- activity change, negative = inhibition [3]: -7.95% (inactive)
- activity, negative = inhibition [4]: 0.332% (inactive)
- Potency [5]: > 46 µM (inactive)
- Potency [6]: > 46 µM (inactive)
- Potency [7]: inactive
- Potency [8]: inactive
- activity change, negative = inhibition ([9]; at 57.5 µM (top of the series)): 2.99% (inactive)
- max response [9, 14]: -0.105%
- max response [9, 15]: 4.99%
- Potency [10]: inactive

Compound: CC1CC2C3CCC4=CC(=O)C=C[C@@]4(C)[C@]3(F)C(O)C[C@]2(C)[C@]1(O)C(=O)CO (stereo partly specified)
- activity change, negative = inhibition ([9]; at 57.5 µM (top of the series)): -0.857% (inactive) and 2.9% (inactive)
- max response [9, 14]: 20% and 4.4%
- max response [9, 15]: 23.5% and 9.45%
- Potency [10]: inactive

Compound: CC(C)CN1CC2(CCN(C(=O)c3cnccn3)CC2)C1
- activity change, negative = inhibition [1]: -4.93% (inactive)
- activity change, negative = inhibition [3]: -25.4% (inactive)
- activity, negative = inhibition [4]: -6.85% (inactive)
- Potency [6]: > 46 µM (inactive)
- Potency [7]: inactive
- Potency [8]: inactive
- activity change, negative = inhibition ([9]; at 57.5 µM (top of the series)): 3.58% (inactive)
- max response [9, 14]: 13.2%
- max response [9, 15]: 20.3%

Compound: CO/N=C(/C(=O)NC1C(=O)N2C(C(=O)O)=C(CSc3nc(=O)c(O)nn3C)CSC12)c1csc(N)n1 (stereo unspecified)
- activity change, negative = inhibition ([9]; at 57.5 µM (top of the series)): 7.84% (inactive) and 13.9% (inactive)
- max response [9, 14]: 7.61% and 7.25%
- max response [9, 15]: 18.4% and 25.1%
- Potency [10]: inactive
- outcome [11]: inactive
- activity, negative = inhibition [12, 16]: 11.8% (inactive)
- activity, negative = inhibition [12, 17]: 6.03% (inactive)
- Potency (AS120): inactive
- Potency (CP238): inactive
- Potency (CP250): inactive
- Potency (CP262): inactive
- Potency (CP265): inactive
- Potency (FAB9): inactive

Compound: O=C(O)/C=C\c1ccc(Cn2ccnc2)cc1
- activity change, negative = inhibition [1]: -4.02% [at 17.2 µM] (inactive)
- Potency [2]: 12.6 µM (active)
- activity change, negative = inhibition [3]: -0.213% [at 17.2 µM] (inactive)
- activity, negative = inhibition [4]: 6.45% [at 17.2 µM] (inactive)
- Potency [5]: > 20.6 µM (inactive)
- Potency [6]: > 20.6 µM (inactive)
- Potency [7]: inactive
- Potency [8]: inactive
- activity change, negative = inhibition ([9]; at 25.7 µM (top of the series)): 0.716% (inactive)
- max response [9, 14]: -6.14%
- max response [9, 15]: -3.7%
- outcome [13]: inactive
- Potency [10]: inactive
- outcome [11]: inactive
- activity, negative = inhibition ([12]; at 12.8 µM (top of the series), parasite line A): 2.69% (inactive)
- activity, negative = inhibition ([12]; at 12.8 µM (top of the series), parasite line B): -5.94% (inactive)
- Potency (AS120): inactive
- Potency (CP238): inactive
- Potency (CP250): inactive
- Potency (CP262): inactive
- Potency (CP265): inactive
- Potency (FAB9): inactive

— PubChem BioAssay (NCATS)
